52 molecules from ChEMBL document CHEMBL4513216, “Probing the Open Global Health Chemical Diversity Library for Multistage-Active Starting Points for Next-Generation Antimalarials” (ACS Infect Dis, 2020) can be followed below.

Structures are written as SMILES. Out of some 69,000 compounds screened, about 8,600 (12%) showed an effect of 50% or more. Only a selection was taken, and strong results are over-represented in it overall.

For the assay, the system named is Plasmodium berghei. The assay is described as follows: Screen against P. berghei liver stage (PbLuc), transformed with Luciferase, at 10uM. It counts as functional, HepG2. The conditions noted are these: tested at 10 uM.
As for `CN(C)C(=O)c1ccc(-c2cscn2)cc1`, the INHIBITION is 14.6%. As to `Nc1ncnc2nc(C3CCCCN3)ccc12` (configuration not stated), the INHIBITION is 26.45%. As for `O=C(NCCOc1ccccc1)Nc1cc(C(F)(F)F)c[nH]c1=O`, the INHIBITION is on record as 9.895%.

For the molecule `COCCOCC(=O)N1CCCC(c2ncc[nH]2)C1` (configuration not stated), the INHIBITION was -45%. Take `O=C(NCc1ccc(Cl)cc1)C1=NOC2(CCNC2)C1` (configuration not stated): the INHIBITION was determined as 1.71%. On to `COc1cc(C(=O)N(Cc2cccs2)C2CC2)cc2c1OCCO2`, for which the INHIBITION was 47.4%. Next, `CN1CCOC(CNCc2coc(-c3cccc(F)c3)n2)C1` (configuration not stated): 57.8%; `CC(C)NC(=O)N1CCC2(COCc3cnc(-c4cccnc4)nc32)C1` (configuration not stated): 38.1%; `O=c1cc(Cn2ccnc2)nc2n1CCCN(S(=O)(=O)C1CC1)C2`: -10.2%. With `O=C(CO)N1CCCC(c2cc(C(F)(F)F)[nH]n2)C1` (configuration not stated), the INHIBITION is 6.26%. Consider `CCS(=O)(=O)N1CCCC2(CCCN2Cc2cccc(Cl)c2)C1` (configuration not stated), for which the INHIBITION is -14.3%.

As for `COCC(=O)N1CCC2(CC1)CN(c1ncccn1)CCO2`, the INHIBITION was determined as 57.9%. For the molecule `CCc1ccc(O)c(C(=O)N2CCCN(CC(=O)N(CC)CC)CC2)c1`, the INHIBITION is -1.57%. Next, `CCC(NS(=O)(=O)N1CCOCC1)c1ccccc1OC` (configuration not stated): 4.41%.

Take `O=C(CN1CCCC(c2ncc[nH]2)C1)NCC(F)(F)F` (configuration not stated): the INHIBITION is 81.2%.

For `N[C@@H]1CC[C@H](C(=O)NCCc2nc(-c3ccccc3)cs2)C1`, the INHIBITION is reported as -9.2%. For `N#Cc1cn(C2CC2)c(=O)n(CC(O)c2ccccc2C(F)(F)F)c1=O` (configuration not stated), the INHIBITION is given as 29.4%. As to `Cc1nc(CCNC(=O)CC2CCN(C(C)C)CC2)sc1Cl`, the INHIBITION was determined as 60.9%.

Take `Cc1cc(C)nc(N2CCCC(c3nccn3CCCN(C)C)C2)c1` (configuration not stated): the INHIBITION is reported as 17.1%. In the case of `Cc1csc(C(C#N)C(=O)Nc2ccccc2)n1` (configuration not stated), the INHIBITION was determined as 8.08%. Take `Cc1noc(C)c1CN1CCC2(CC1)NC(=O)CC2c1cnn(C)c1` (configuration not stated): the INHIBITION is reported as 12.5%. Turning to `FC1(F)CCN(Cc2ccncc2)CC12CCN(Cc1ccccn1)C2` (configuration not stated), the INHIBITION amounted to 48.9%. As to `COCC1c2nnn(C)c2CCN1C(=O)c1ccc(OC)c(F)c1` (configuration not stated), the INHIBITION was determined as 44.8%. As to `Cc1cccc(-n2nnnc2C2(NCc3ccco3)CCCCC2)c1`, the INHIBITION was 28.7%. For the molecule `CCCC(=O)N1CCN(CC(O)COCC)CC1` (configuration not stated), the INHIBITION was -2.53%. For `CCOc1cc(CNCc2cnc(C)cn2)c(Cl)cc1OC(C)C` the value was 63.5%; for `CCOc1cc(/C=C/c2ncc(C(=O)O)s2)cc(Br)c1O`, -13.3%; for `COc1ccc(OCc2nc(C(=O)N3CC[C@H](O)[C@@H](O)C3)co2)cc1`, -38.2%.

For `Cc1cc(C)c(CNC(=O)c2ccc3c(c2)CCC3)c(=O)[nH]1`, the INHIBITION was 50.3%. `COCC(=O)N1CCC2(CC1)CC(N1CCOCC1)c1ccc(C)cc12` (configuration not stated): the INHIBITION is given as -24.8%. `CS(=O)(=O)N[C@H]1CN(CCOCc2ccccc2)C[C@@H]1C1CC1`: the INHIBITION was found to be 15%. In the case of `Cc1ccc(C)c(-n2ncc(C(=O)N(C)CCc3ccccn3)c2N)c1`, the INHIBITION is listed as -3.33%.

In the case of `Cc1cccc(CC(=O)Nc2cnn(C3CCOC3)c2)c1` (configuration not stated), the INHIBITION is -13.6%. `COC(=O)[C@@H]1CCCN1C(=O)c1cn(C/C=C/c2ccccc2)nn1`: the INHIBITION came to 52.6%. Consider `Fc1ccccc1Cc1noc(CN2CC[C@@H]3CCCC[C@H]3C2)n1`, for which the INHIBITION is 38.4%. With `COc1ccc(Cl)cc1CNCCCn1ccnc1`, the INHIBITION is reported as -22.1%. Next, `O=C(Nc1ccccc1)c1nn(C2CCS(=O)(=O)C2)c2c1CCCC2` (configuration not stated): 66.3%; `CCn1cnnc1C1CCN(C(=O)c2cnc(C)s2)CC1`: 27.6%; `CCc1nc(C2CCCN2Cc2nc(C3CC3)no2)no1` (configuration not stated): -34.9%. Take `CN(Cc1cnc(C(C)(C)C)nc1)Cc1nc2ccc(F)cc2[nH]1`: the INHIBITION is on record as -0.18%. `CCC(C#N)NC(=O)c1cc(Br)c2c(c1)OCCO2` (configuration not stated): the INHIBITION came out at -36.1%. For `N#Cc1cccnc1OC1CCN(C(=O)c2cc(C3CC3)on2)CC1`, the INHIBITION was 34.3%. With `CCN(CC)S(=O)(=O)N1CCCC1c1nnc2n1CCCCC2` (configuration not stated), the INHIBITION came out at 20.9%. In the case of `O=c1c2ccc(C(F)(F)F)cc2ncn1CCCN1CCCCC1CO` (configuration not stated), the INHIBITION is on record as 56.6%. With `COCC1CN(Cc2ccc(C)o2)Cc2nnn(CC3CC3)c21` (configuration not stated), the INHIBITION is reported as -8.19%. `COCCc1noc(Cn2c(=O)[nH]c3ccccc32)n1`: the INHIBITION was -16.5%. Turning to `OC1(CN2CCCC2)CCCN(c2ncnc3[nH]cnc23)C1` (configuration not stated), the INHIBITION amounted to 13.9%.

Regarding `O=C(COCc1nc(-c2ccncc2)no1)N1CCCC1`, the INHIBITION is listed as 16.8%. `Cn1c(CN2CCCC(Cn3cncn3)C2)nc2ccccc21` (configuration not stated): the INHIBITION is reported as 33.1%.

On to `COCCc1noc(CN2CCCC2c2noc(C)n2)n1` (configuration not stated), for which the INHIBITION is on record as -5.32%. As for `CN(C)CC(=O)N1CC2(CCN(S(=O)(=O)c3ccccc3)C2)C1`, the INHIBITION is -25.8%.

Take `CCNc1nc(C)c(C(=O)N2CCC(C(O)Cc3ccccc3)CC2)s1` (configuration not stated): the INHIBITION amounted to 53.9%.
